In the library only some 12% were active in any assay of this set; here they are far more common.
HP1b chromo inh – inhibitors of HP1-beta chromodomain binding to methylated histone tails | Potency, µM (series often up to 114 µM), for inactives: top-dose activity change, negative = inhibition, usual class: inhibitors | AlphaScreen HP1-beta / biotin-H3K9me3 peptide binding | 0.56% of 390,000 active | P83916; also: nearly all actives have a fitted effect of over 70% in size
Target sequence (P83916 whole entry, looked up): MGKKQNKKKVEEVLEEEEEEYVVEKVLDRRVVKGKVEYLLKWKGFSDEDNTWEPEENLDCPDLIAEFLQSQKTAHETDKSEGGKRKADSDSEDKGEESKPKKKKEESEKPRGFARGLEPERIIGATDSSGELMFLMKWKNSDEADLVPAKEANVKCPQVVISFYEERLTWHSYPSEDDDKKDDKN
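HP1-beta protein (50 nM final) preincubated 30 min at room temperature with biotinylated H3(1-18)K9me3 peptide (50 nM) in PBS pH 7.4, 0.01% Tween-20, then compound added for 30 min. AlphaScreen streptavidin donor/nickel chelate acceptor beads (10 ug/mL final), 30 min dark, luminescence read.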
BAZ2B inh – inhibitors of human BAZ2B bromodomain. AlphaScreen BAZ2B-H3K14Ac peptide displacement. Potency, µM (top dose mostly 114 µM), without a hit: at the top dose activity change, negative = inhibition, actives largely listed as inhibitors. 4.4% of 360,000 active. AID 504333; also: % is scaled to controls: 0 for no effect and ±100 for the full control effect; nearly all actives have a fitted effect of over 60% in size
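In this displacement format the biotinylated H3(5-23) peptide acetylated at Lys14 serves as ligand at 50 nM, with BAZ2B at 50 nM in PBS pH 7.4 containing 0.01% Tween-20. Donor and acceptor beads are 10 ug/mL final.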
JMJD2A Tudor – JMJD2A Tudor domain (human) inhibition. Potency, µM (doses to about 114 µM), without a hit: top-dose activity change, negative = inhibition, hits mostly inhibitors. AlphaScreen JMJD2A-Tudor / H3K4me3 peptide binding. AID 504339. 4.4% of 390,000 active; also: % is scaled to controls: 0 for no effect and ±100 for the full control effect; nearly all actives have a fitted effect of over 50% in size
Sfp PPTase inh – inhibitors of Bacillus subtilis Sfp phosphopantetheinyl transferase | Q9F4F7 | Biochemical Sfp PPTase activity, qHTS | Potency, µM, for inactives: largest response in the series, negative = inhibition, hits mostly inhibitors | 3.5% of 310,000 active | AID 1490;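 also: the enzyme is Sfp with the accession as filed and its product quenches rhodamine fluorescence; 0% = enzyme reaction without inhibitor and -100% = no enzyme wells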
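Fluorescence-quenching assay with 15 nM Sfp, 5 uM rhodamine-CoA and 12.5 uM BHQ-2-labelled ybbR peptide in pH 7.6 Hepes/MgCl2 buffer. Enzyme was pre-incubated with compound for 15 min at room temperature. Rate was taken from the 30-min fluorescence change (525/598 nm).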
G9a inh – blocks human histone lysine methyltransferase G9a; Q96KQ7; 8.8% of 350,000 active; G9a H3K9 monomethylation, AlphaScreen, 2 h; Potency, µM (highest dose often 102 µM), without a hit: top-dose activity, negative = inhibition, usual class: inhibitors; also: % is scaled to controls: 0 for no effect and ±100 for the full control effect; nearly all actives have a fitted effect of over 75% in size
Target sequence (Q96KQ7 913-1193 limits assumed): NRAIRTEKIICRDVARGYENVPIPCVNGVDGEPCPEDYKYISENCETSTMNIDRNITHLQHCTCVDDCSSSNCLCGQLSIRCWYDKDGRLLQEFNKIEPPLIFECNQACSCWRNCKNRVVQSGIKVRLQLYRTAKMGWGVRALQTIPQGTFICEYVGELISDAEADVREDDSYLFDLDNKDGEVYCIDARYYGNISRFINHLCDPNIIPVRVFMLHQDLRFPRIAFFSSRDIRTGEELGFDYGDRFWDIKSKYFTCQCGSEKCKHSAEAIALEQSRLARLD
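Methyltransferase reactions run at room temperature for 2 h (20 nM enzyme, 500 nM biotin-H3K9 peptide, 20 uM SAM) after a 15 min compound preincubation; product detected by AlphaScreen beads and anti-H3K9me1 antibody.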
* = called active by the depositor; ? = inconclusive; nt = no result shown; ! = repeats disagree; [ ] = another dose, or the depositor's remark. Calls follow the shape of the dose curve; as a rule, active = well fitted curve in the direction sought with a large enough effect; inconclusive = small, poorly fitted or top-dose-only effect, or another doubt; inactive = no such curve, though single readings can be large; an effect the other way counts as inactive or inconclusive. Potency is read from the fitted curve at half-maximal effect.

SMILES	HP1b chromo inh	BAZ2B inh	JMJD2A Tudor	Sfp PPTase inh	G9a inh
COc1ccc(/C=C2\SC(=S)N(CC(=O)OCC(=O)Nc3ccc(C)cc3Cl)C2=O)cc1	5%	-26%	?	-24%	14µM*
COc1cc(C2C(C(=O)c3ccc(C)o3)=C(O)C(=O)N2Cc2ccccc2)ccc1O (centres undefined)	-11%	-36%	?	nt	45µM*
O=C(Nc1nc2ccsc2c(=O)s1)c1ccc(F)cc1Cl	-19%	-5%	?	13%	-8%
CCSc1ccc([C@@H]2[C@H]3C(=O)N(CC)C(=O)[C@H]3[C@]3(C(=O)OC)CCCCN23)cc1	4%	-38%	?	nt	5%[2.33 µM]
CC(=O)Nc1nnc(-c2ccco2)o1	8%	?	4µM*	-23%	7%
Cc1ccc(NC(=S)NC(=O)c2cncc(Br)c2)c(C)c1	49%	nt	-11%	nt	nt
CCOC(=O)N1CCC(Nc2c(-c3ccc(C)cc3)c(=O)c2=O)CC1	37%	3%	-6%	-13%	?
CN(Cc1ccccc1)C(=O)c1cccc(NC(=O)Cc2cccc(NC(=O)C3CCN(C(=O)C4CC4)CC3)c2)c1	17%	nt	-14%	nt	nt
Cc1ccc2c(c1)c1c3n2CCN(C=O)C3CCC1 (centres undefined)	-15%	?	?	2%	50µM*
Cc1ccc(-c2cc(C(F)(F)F)c(C#N)c(=O)[nH]2)cc1	36%	-6%	-19%	6%	0%[2.33 µM]
COc1ccc(CNC(=O)CSc2nc(SC)ns2)cc1	22%	-7%	-13%	2%	45µM*
COc1ccc(CNc2oc(-c3ccccc3)nc2C#N)cc1	-17%	45µM*	?	-12%	40µM*
Cc1ccc(NS(=O)(=O)c2cc([N+](=O)[O-])ccc2NNC(=S)Nc2cccc(Cl)c2)c(C)c1	?	20µM*	?	7.9µM*	16µM*
CCOC(=O)C1=C(C)OC(N)=C(C#N)C1c1cc2c(cc1[N+](=O)[O-])OCO2 (centres undefined)	-14%	?	?	1%	50µM*
N#Cc1ccccc1CSc1nnc(-c2ccc(Br)cc2)o1	25%	-12%	-9%	nt	-3%[59 µM]
Cc1cc(C(=O)CN2CCCCC2)c(C)n1-c1ccc(F)cc1	-14%	?	-29%	7%	-13%[59 µM]
CC(=O)c1ccc2c(c1)C1C=CCC1C(c1cc3c(cc1Br)OCO3)N2 (centres undefined)	10%	-32%	-31%	nt	25%[2.33 µM]
COc1cc(CN2CCN(CCCc3ccccc3)C(CCO)C2)cc(OC)c1O (centres undefined)	23%	4%	-9%	-5%	40µM*
N#C/C(=N\Nc1ccc([N+](=O)[O-])cc1)C(N)=S	35µM*	14µM*	28µM*	45µM*	nt
C=CCSC1=C(C#N)C(c2ccccc2OCC)C(C#N)C(=O)N1 (centres undefined)	-13%	-12%	-31%	35µM*	45µM*
S=C(NCC1CCCO1)N1CCN(c2nc(-c3ccccc3)cs2)CC1 (centres undefined)	-1%	?	?	6%	50µM*
Cc1ccc(CN(Cc2cccnc2)C(=O)CN2C(=O)COc3ccccc32)o1	-15%	-28%	-35%	28µM*	?
O=C(O)c1cccn2c(=O)c3ccccc3nc12	6%	?	79µM*	7%	?
Cc1ccc(NS(=O)(=O)Cc2ccccc2)nc1	32%	-14%	1%	-24%	28µM*
Cc1nc(NS(=O)(=O)c2ccccc2)sc1NC(=O)OCCN(C)C	26%	-5%	-8%[11.4 µM]	20µM*	?
SMILES	HP1b chromo inh	BAZ2B inh	JMJD2A Tudor	Sfp PPTase inh	G9a inh
COc1ccc(C)cc1-n1[nH]nnc1=S	-17%	-23%	25µM*	-82%	6.3µM*
O=C(c1cccc(Cl)c1)N1CCC(c2nc3ccccc3o2)CC1	37%	-3%	4%	nt	0%[59 µM]
C#CCOCCOCCOCCNc1nc(N2CCN(C(=O)[C@H](C(C)C)n3cc(CCO)nn3)CC2)nc(N2CCN(C(=O)[C@H](Cc3ccc(O)cc3)n3cc(CCO)nn3)CC2)n1	35%	nt	-18%	nt	nt
OCCCn1c(-c2ccc(F)cc2)csc1=Nc1ccc(F)cc1	?	45µM*	40µM*	nt	16µM*
CCc1nnc(NC(=O)CN2CCN(Cc3cccc(OC)c3)CC2)s1	20%	0%	-19%	-4%	-13%
COc1ccc([C@H]2[C@H](C(=O)OC(C)(C)C)N3N=Cc4ccccc4C3C23C(=O)c2ccccc2C3=O)cc1OC (some centres undefined)	-22%	18µM*	?	-10%	?
COc1cc(/C=N\n2nnnc2N)ccc1OCc1ccc(F)cc1	25%	-1%	-18%	-18%	0%[59 µM]
S=C(NCCCc1cnc[nH]1)NCCCN(Cc1ccc(Cl)cc1)c1ncc(Br)cn1	?	nt	50µM*	nt	nt

Source: PubChem BioAssay
